Results as given in the supplement of paper PMC11732987, “Enantioselective OTUD7B fragment discovery through chemoproteomics screening and high-throughput optimisation” (Communications Chemistry, 2025).

Experiments:
Test in all cases: log2 ratio of Biotin-Ahx-Ub-VS probe labelling (fragment/DMSO); higher = less target engagement (more negative = stronger competition), active = hit call of the paper (q ≤ 0.05, log2 ratio ≤ -1)
Conditions in all cases: compound concentration: 200 uM; treatment time: 3 h
[1] = target: USP34 (UniProt Q70CQ2)
Chain of USP34 (Q70CQ2 whole entry, the tested form may be a part): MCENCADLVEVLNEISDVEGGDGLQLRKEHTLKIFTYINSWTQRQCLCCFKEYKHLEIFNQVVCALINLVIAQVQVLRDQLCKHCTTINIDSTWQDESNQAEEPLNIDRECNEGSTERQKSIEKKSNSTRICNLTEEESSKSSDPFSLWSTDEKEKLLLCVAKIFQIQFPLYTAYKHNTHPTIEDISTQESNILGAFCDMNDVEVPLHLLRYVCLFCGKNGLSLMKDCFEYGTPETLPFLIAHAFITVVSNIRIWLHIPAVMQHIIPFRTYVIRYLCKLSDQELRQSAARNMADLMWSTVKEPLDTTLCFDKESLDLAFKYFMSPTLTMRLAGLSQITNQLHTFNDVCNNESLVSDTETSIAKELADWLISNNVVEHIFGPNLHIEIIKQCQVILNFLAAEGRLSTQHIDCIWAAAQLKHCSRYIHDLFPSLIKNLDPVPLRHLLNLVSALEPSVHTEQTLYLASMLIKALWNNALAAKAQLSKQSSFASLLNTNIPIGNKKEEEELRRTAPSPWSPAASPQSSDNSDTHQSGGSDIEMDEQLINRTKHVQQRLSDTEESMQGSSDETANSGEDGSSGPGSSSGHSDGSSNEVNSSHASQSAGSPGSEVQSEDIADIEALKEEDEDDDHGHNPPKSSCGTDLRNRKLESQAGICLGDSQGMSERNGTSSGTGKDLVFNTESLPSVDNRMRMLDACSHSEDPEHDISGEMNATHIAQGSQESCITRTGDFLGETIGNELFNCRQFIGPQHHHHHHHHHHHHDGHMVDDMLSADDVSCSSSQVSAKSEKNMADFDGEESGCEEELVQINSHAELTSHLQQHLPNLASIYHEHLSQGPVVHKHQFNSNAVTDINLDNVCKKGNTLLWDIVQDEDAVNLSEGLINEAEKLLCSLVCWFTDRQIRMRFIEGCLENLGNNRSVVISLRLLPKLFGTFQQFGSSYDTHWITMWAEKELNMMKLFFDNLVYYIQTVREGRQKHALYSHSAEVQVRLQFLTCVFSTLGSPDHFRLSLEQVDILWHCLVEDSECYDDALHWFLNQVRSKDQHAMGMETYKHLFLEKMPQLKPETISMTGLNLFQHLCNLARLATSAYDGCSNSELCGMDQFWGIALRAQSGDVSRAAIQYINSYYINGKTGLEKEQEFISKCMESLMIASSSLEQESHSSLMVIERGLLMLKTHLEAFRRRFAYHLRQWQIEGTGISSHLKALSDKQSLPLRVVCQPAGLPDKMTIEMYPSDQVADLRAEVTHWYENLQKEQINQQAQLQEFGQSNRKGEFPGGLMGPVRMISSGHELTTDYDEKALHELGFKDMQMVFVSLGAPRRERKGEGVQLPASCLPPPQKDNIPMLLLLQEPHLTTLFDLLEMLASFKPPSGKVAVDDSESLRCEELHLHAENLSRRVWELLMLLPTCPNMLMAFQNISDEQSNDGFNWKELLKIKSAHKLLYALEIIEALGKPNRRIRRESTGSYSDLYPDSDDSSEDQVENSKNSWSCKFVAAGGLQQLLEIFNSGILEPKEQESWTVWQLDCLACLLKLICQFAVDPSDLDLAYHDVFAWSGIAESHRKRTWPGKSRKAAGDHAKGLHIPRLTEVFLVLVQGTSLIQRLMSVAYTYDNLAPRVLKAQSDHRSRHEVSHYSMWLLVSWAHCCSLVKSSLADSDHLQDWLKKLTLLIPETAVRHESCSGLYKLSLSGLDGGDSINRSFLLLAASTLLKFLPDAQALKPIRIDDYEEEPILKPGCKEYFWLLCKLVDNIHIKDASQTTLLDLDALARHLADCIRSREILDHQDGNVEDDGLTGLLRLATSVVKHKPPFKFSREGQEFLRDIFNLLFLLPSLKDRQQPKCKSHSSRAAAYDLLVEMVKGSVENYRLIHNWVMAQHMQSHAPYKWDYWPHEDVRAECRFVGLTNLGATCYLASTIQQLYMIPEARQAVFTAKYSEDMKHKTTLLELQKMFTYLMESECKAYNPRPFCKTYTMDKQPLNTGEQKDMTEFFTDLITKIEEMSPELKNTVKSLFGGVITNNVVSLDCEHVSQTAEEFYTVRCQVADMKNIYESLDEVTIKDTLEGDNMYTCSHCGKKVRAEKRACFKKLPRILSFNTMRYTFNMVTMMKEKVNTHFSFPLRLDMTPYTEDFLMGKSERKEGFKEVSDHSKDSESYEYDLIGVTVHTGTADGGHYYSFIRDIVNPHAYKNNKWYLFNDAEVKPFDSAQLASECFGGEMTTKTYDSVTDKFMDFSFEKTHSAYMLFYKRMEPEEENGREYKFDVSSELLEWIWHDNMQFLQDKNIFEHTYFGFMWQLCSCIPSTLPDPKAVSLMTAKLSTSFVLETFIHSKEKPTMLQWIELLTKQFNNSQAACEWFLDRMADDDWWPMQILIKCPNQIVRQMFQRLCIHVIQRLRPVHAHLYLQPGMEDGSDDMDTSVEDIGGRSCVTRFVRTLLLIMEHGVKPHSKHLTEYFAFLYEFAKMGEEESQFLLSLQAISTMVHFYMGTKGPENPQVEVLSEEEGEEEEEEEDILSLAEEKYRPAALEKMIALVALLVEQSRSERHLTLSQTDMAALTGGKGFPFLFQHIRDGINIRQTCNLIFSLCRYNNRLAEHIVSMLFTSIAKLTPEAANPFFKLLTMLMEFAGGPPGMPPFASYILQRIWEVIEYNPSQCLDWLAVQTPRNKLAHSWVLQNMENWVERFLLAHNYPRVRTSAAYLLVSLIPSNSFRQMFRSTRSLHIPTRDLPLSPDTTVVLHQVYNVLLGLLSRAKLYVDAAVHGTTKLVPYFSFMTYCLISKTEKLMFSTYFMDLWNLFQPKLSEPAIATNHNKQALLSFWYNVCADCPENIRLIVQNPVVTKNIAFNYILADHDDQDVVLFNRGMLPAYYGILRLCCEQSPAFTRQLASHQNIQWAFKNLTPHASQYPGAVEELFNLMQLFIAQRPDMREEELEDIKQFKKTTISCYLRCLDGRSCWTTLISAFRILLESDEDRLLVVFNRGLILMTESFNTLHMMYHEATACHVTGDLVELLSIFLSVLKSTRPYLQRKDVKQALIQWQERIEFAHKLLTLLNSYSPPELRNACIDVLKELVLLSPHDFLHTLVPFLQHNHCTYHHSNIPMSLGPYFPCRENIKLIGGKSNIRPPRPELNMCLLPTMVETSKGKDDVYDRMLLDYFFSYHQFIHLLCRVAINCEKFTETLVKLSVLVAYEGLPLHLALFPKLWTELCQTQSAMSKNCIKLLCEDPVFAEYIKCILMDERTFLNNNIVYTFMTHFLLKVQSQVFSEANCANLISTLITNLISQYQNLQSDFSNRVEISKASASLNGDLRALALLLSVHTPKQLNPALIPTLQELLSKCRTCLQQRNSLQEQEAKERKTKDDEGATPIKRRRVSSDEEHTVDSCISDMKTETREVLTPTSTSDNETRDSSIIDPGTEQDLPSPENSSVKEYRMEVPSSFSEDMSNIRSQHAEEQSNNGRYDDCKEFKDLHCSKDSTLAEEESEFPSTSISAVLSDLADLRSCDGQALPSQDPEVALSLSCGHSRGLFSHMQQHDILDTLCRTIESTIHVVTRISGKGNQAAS
Outline: (§1)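 Average log2 ratios of fragment over vehicle were obtained by unpaired t-test from global-median-normalised Spectronaut label-free quantities. Proteins with ≥2 unique peptides were included. HEK293T lysate (495 µg per sample) was treated in triplicate with fragment at 200 µM or vehicle for 3 h, then with Biotin-Ahx-Ub-VS at 0.5 µM final for 1 h, and labelled DUBs were NeutrAvidin-enriched and run by diaPASEF LC-MS/MS.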

[2] = target: T1, USP36 (UniProt Q9P275)
T1 sequence (whole entry): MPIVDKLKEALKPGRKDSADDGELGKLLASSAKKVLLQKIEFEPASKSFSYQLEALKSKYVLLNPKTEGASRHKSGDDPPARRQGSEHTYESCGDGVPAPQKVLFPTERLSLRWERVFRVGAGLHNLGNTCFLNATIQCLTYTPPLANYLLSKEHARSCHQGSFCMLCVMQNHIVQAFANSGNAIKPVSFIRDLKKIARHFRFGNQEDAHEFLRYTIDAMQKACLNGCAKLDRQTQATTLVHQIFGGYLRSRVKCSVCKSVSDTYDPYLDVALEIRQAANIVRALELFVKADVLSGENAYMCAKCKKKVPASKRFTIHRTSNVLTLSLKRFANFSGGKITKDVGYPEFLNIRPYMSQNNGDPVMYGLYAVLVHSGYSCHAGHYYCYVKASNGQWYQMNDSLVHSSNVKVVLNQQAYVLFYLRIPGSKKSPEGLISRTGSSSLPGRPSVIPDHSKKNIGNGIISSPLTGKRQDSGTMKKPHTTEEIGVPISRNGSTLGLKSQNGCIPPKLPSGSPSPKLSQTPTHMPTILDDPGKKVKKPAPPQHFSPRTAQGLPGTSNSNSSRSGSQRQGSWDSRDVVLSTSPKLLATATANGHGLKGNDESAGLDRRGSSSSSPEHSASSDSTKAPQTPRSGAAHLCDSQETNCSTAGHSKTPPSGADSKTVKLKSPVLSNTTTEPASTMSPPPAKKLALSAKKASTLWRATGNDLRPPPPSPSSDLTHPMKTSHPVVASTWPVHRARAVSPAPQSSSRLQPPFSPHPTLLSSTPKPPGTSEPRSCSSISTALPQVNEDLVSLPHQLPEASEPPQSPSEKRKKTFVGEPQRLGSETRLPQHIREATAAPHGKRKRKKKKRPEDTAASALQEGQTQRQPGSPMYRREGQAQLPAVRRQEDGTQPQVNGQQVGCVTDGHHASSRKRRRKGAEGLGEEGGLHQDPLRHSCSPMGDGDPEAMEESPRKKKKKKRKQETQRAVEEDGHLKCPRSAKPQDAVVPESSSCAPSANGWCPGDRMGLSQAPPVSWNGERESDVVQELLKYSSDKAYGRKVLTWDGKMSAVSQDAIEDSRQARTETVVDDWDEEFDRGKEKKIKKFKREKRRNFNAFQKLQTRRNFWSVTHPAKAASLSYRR
Outline: as §1

[3] = target: T2, USP38 (UniProt Q8NB14)
T2 sequence (whole entry): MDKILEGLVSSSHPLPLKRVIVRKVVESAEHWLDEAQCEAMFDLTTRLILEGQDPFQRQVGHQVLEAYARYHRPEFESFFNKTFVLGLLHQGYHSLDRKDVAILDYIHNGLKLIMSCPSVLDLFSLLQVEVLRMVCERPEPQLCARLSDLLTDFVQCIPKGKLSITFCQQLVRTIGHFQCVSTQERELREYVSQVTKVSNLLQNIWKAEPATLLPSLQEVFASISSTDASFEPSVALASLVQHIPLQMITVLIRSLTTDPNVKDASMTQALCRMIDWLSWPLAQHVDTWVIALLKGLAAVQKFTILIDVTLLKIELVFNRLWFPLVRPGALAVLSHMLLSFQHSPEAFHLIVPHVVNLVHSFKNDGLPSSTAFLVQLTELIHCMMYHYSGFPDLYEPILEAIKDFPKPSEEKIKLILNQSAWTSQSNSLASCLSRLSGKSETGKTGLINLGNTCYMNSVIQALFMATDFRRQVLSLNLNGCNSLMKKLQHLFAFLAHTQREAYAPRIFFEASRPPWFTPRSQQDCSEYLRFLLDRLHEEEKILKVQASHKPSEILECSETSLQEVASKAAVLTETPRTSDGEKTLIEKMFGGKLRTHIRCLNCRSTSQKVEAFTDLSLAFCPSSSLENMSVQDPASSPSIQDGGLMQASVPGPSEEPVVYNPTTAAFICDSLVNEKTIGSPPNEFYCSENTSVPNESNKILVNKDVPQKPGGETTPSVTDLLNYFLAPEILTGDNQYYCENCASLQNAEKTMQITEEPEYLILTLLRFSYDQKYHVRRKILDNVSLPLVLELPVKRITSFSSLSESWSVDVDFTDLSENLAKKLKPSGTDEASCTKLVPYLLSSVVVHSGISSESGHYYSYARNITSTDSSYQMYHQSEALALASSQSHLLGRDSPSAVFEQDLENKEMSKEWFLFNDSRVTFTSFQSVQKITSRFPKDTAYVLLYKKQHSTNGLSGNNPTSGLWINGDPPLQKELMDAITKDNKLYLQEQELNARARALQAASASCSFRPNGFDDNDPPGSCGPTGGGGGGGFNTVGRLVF
Outline: as §1

[4] = target: T3, USP39 (UniProt Q53GS9)
T3 sequence (whole entry): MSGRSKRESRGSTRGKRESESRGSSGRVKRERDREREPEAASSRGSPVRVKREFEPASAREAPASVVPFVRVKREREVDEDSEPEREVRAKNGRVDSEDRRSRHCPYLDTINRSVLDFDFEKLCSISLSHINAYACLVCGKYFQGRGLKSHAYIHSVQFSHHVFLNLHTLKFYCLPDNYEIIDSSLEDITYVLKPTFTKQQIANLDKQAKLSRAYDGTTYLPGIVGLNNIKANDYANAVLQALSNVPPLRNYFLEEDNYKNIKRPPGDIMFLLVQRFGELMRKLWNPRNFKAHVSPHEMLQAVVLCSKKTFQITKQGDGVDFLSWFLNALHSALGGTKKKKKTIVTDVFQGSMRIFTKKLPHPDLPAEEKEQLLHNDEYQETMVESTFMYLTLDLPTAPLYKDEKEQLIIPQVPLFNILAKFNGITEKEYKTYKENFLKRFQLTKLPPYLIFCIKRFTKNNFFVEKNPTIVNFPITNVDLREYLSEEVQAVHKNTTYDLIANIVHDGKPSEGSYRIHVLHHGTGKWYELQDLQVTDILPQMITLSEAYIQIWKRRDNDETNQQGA
Outline: as §1

[5] = target: T4, USP4 (UniProt Q13107)
T4 sequence (whole entry): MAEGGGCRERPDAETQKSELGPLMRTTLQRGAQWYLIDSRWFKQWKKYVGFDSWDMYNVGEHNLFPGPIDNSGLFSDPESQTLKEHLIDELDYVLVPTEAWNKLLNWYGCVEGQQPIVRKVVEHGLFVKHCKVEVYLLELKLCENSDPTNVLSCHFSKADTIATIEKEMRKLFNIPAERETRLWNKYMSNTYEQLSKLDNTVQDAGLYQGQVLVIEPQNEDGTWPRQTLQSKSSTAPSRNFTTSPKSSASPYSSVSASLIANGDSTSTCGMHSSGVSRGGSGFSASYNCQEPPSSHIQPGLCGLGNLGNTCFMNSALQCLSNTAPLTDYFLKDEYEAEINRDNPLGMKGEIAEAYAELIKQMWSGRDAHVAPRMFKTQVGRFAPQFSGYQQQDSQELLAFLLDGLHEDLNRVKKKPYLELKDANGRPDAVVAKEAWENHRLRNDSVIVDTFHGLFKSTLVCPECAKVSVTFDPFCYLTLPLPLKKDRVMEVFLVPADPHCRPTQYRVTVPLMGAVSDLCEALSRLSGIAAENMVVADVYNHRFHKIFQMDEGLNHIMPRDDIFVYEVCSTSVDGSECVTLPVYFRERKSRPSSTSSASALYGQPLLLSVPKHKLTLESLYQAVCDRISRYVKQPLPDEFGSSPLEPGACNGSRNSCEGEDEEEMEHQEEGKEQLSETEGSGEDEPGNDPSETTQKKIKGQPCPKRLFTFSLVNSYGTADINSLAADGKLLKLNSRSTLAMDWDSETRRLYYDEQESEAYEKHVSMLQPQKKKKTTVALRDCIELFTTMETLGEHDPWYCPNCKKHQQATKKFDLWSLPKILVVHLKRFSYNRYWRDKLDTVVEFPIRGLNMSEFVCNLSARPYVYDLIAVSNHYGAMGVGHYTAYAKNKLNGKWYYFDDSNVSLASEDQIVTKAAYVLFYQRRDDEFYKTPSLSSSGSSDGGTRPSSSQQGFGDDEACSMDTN
Outline: as §1

Measured: log2 ratio of Biotin-Ahx-Ub-VS probe labelling

Cl.O=C(CCl)N[C@H]1C[C@@H](n2cccn2)C1
inactive: [1] -0.109 | [2] 0.0625 | [3] 0.192 | [4] 0.31 | [5] -0.0753
